Structures can show the parent of a compound that is named as a salt.
What follows are compounds tested on replication-induced senescent mouse newborn dermal fibroblasts (NBF) (assay: relative cell viability of senescent cells (fraction); higher = less killing of senescent cells). Conditions: 1 µM; 3 days.
Experimental: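 Replication-induced senescent newborn mouse skin fibroblasts (NBFs) in 24-well plates were treated with a Selleck FDA-approved drug library at 1 µM for 3 days.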
With `CCC(C)(C)c1ccc(CC(C)CN2C[C@@H](C)O[C@@H](C)C2)cc1` (stereo not given in full) [Amorolfine HCl] the relative cell viability was 1.09. In the case of `CN1CCC[C@@H]1CCO[C@](C)(c1ccccc1)c1ccc(Cl)cc1` [Clemastine Fumarate], the relative cell viability is reported as 1.07. Compound `CCCCCOC(=O)Nc1nc(=O)n([C@@H]2O[C@H](C)[C@@H](O)[C@H]2O)cc1F` [Capecitabine] has a relative cell viability of 0.891. With `CN(C)CCOC(c1ccccc1)c1ccccc1` [Diphenhydramine HCl] the relative cell viability was 1.14. `Clc1ccc(Nc2nnc(Cc3ccncc3)c3ccccc23)cc1` [Vatalanib (PTK787) 2HCl] gave a relative cell viability of 0.741. With `NC(=O)NO` [Hydroxyurea] the relative cell viability was 0.967. `Nc1ncnc2c1ncn2[C@@H]1O[C@H](CO)[C@@H](O)[C@H]1O` [Adenosine] showed a relative cell viability of 0.937. Compound `CNC(=C[N+](=O)[O-])NCCSCc1ccc(CN(C)C)o1` [Ranitidine Hydrochloride] has a relative cell viability of 1.1. `OCCN(CCO)c1nc(N2CCCCC2)c2nc(N(CCO)CCO)nc(N3CCCCC3)c2n1` [Dipyridamole] showed a relative cell viability of 1. For `Cc1cnc(C(=O)O)c[n+]1[O-]` [Acipimox], the relative cell viability was 0.938. For `CCN(CCO)CCCOc1ccc2c(Nc3cc(CC(=O)Nc4cccc(F)c4)[nH]n3)ncnc2c1` [Barasertib (AZD1152-HQPA)], the relative cell viability was 1. For `CC(C)OC(=O)C(C)(C)Oc1ccc(C(=O)c2ccc(Cl)cc2)cc1` [Fenofibrate], the relative cell viability was 1.06. Compound `COC(=O)N[C@H](C(=O)N1CCC[C@H]1c1ncc(-c2ccc(-c3ccc(-c4cnc([C@@H]5CCCN5C(=O)[C@@H](NC(=O)OC)C(C)C)[nH]4)cc3)cc2)[nH]1)C(C)C` has a relative cell viability of 0.545. `Cn1cnc2c(F)c(Nc3ccc(Br)cc3Cl)c(C(=O)NOCCO)cc21` [Selumetinib (AZD6244)] was tested, and the relative cell viability was 0.897. `C#C[C@]1(O)CC[C@H]2[C@@H]3CCc4cc(O)ccc4[C@H]3CC[C@@]21C` [Ethinyl Estradiol] gave a relative cell viability of 0.86. `COC(=O)C1=C(C)NC(C)=C(C(=O)OC)C1c1ccccc1[N+](=O)[O-]` [Nifedipine] was tested, and the relative cell viability was 1.01. Work on `CC(C(=O)O)c1cccc(Oc2ccccc2)c1` (stereo not given) [Fenoprofen Calcium] yielded a relative cell viability of 1.13. Work on `Cc1ccc(C(=O)N(CCCN)[C@@H](c2nc3cc(Cl)ccc3c(=O)n2Cc2ccccc2)C(C)C)cc1` yielded a relative cell viability of 1.13. `CNC(=C[N+](=O)[O-])NCCSCc1csc(CN(C)C)n1` [Nizatidine] gave a relative cell viability of 0.956. Compound `Cc1cn([C@H]2C=C[C@@H](CO)O2)c(=O)[nH]c1=O` [Stavudine (d4T)] has a relative cell viability of 0.893. In the case of `NS(=O)(=O)c1cc2c(cc1Cl)N=CNS2(=O)=O` [Chlorothiazide], the relative cell viability is reported as 0.952. `O=NN(CCCl)C(=O)NC1CCCCC1` [Lomustine] was tested, and the relative cell viability was 1.02. Compound `CCCCC(=O)N(Cc1ccc(-c2ccccc2-c2nnn[nH]2)cc1)[C@H](C(=O)O)C(C)C` [Valsartan] has a relative cell viability of 0.897. Work on `CS(=O)(=O)OCCCCOS(C)(=O)=O` [Busulfan] yielded a relative cell viability of 1.03. Compound `CO/N=C(\C(=O)N[C@@H]1C(=O)N2C(C(=O)OCOC(=O)C(C)(C)C)=C(/C=C\c3scnc3C)CS[C@H]12)c1csc(N)n1` [Cefditoren Pivoxil] has a relative cell viability of 0.949. Work on `O=c1[nH]c(=O)n([C@H]2C[C@H](O)[C@@H](CO)O2)cc1I` [Idoxuridine] yielded a relative cell viability of 0.949. In the case of `O=c1[nH]cc(F)c(=O)[nH]1` [Fluorouracil (5-Fluoracil, 5-FU)], the relative cell viability is reported as 0.0476. For `COc1cc2nccc(Oc3ccc(NC(=O)NC4CC4)c(Cl)c3)c2cc1C(N)=O` [Lenvatinib (E7080)], the relative cell viability was 0.123. `COc1cc(Nc2c(C#N)cnc3cc(OCCCN4CCN(C)CC4)c(OC)cc23)c(Cl)cc1Cl` [Bosutinib (SKI-606)] showed a relative cell viability of 0.0801. Compound `CCCCc1nc2cc(/C=C/C(=O)NO)ccc2n1CCN(CC)CC` [Pracinostat (SB939)] has a relative cell viability of 1.01. For `C[C@]12C=CC(=O)N[C@@H]1CC[C@@H]1[C@@H]2CC[C@]2(C)[C@@H](C(=O)Nc3cc(C(F)(F)F)ccc3C(F)(F)F)CC[C@@H]12` [Dutasteride], the relative cell viability was 0.986. `CCCCC(=O)O[C@]1(C(=O)CO)[C@@H](C)C[C@H]2[C@@H]3CCC4=CC(=O)C=C[C@]4(C)[C@@]3(F)[C@@H](O)C[C@@]21C` [Betamethasone Valerate] was tested, and the relative cell viability was 1.15. Compound `Nc1nc(Cl)nc2c1ncn2[C@H]1C[C@H](O)[C@@H](CO)O1` [Cladribine] has a relative cell viability of 0.924. `CCCSc1ccc2[nH]c(NC(=O)OC)nc2c1` [Albendazole] showed a relative cell viability of 1.08. Work on `COCC[n+]1c2c(n(Cc3cnccn3)c1C)C(=O)c1ccccc1C2=O` [YM155 (Sepantronium Bromide)] yielded a relative cell viability of 0.187. `OC(CNCC(O)C1CCc2cc(F)ccc2O1)C1CCc2cc(F)ccc2O1` (stereo not given) [Nebivolol] was tested, and the relative cell viability was 0.256. `CC(=O)OCC(=O)NCCCOc1cccc(CN2CCCCC2)c1` [Roxatidine Acetate HCl] was tested, and the relative cell viability was 0.897. For `CS(=O)(=O)c1ccc(C(=O)Nc2ccc(Cl)c(-c3ccccn3)c2)c(Cl)c1` [Vismodegib (GDC-0449)], the relative cell viability was 0.521. Work on `CCCOc1ccc(C(=O)OCCN(CC)CC)cc1N` [Proparacaine HCl] yielded a relative cell viability of 0.992. In the case of `Nc1nc2c(ncn2COCCO)c(=O)[nH]1` [Aciclovir], the relative cell viability is reported as 1.06.

Reference: the supplement of paper PMC7184167
